Screening results as filed in PubChem BioAssay.
PfHsp40 rescue: restores yeast growth despite PfHsp40 toxicity; 340,000 tested, 0.68% active; AID 504582; S. cerevisiae expressing PfHsp40, growth rescue, ATP luminescence; growth rescue, % at 12.5 µM; in the data active = growth rescue above about 28%, passing the limit was not always enough;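 note: yeast W303a lacking pdr1 and pdr3 grown in galactose medium; growth measured after three days at 30 °C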
PrPC surface inh: cell surface PrPC inhibition, primary TR-FRET screen | AID 720596 | inhibition, % at 13.8 µM | TR-FRET read-out | 370,000 tested, 0.43% active; in the data active = inhibition above about 24%; note: 0% = median of the test wells and 100% = reference compound wells
CCHFV vOTU inh: blocks the CCHF virus ovarian tumor domain protease; AID 651958; 370,000 tested, 0.55% active; CCHFV vOTU protease, Pep-AMC fluorescence; inhibition, % at 11.5 µM; in the data active = inhibition above about 30%; note: 0% = vehicle wells with enzyme and 100% = no enzyme wells
PrP 5UTR inh: suppresses PrP 5' UTR mRNA reporter expression. 340,000 tested, 0.35% active. inhibition, % (no concentration beside the values). cell-based PrP 5' UTR mRNA reporter, plate reader. AID 488862; in the data active = inhibition above about 52%; note: 0 = median of the neutral control wells
Yp Topo-I inh: Y. pestis Topo-I inhibition via cleavage products. Y. pestis Topo-I cleavage product accumulation, plate reader. activity, % at 10 µM. 360,000 tested, 0.064% active; in the data active = activity above about 50%, passing the limit was not always enough
BJeLR viability: kills HRASV12-expressing BJeLR cells. 300,000 tested, 0.17% active. BJeLR (HRASV12) viability, CellTiter-Glo ATP luminescence, 48 h. inhibition, % (concentration not given with the values); in the data active = inhibition above about 50%
PrPC confirm: cell surface PrPC inhibition, TR-FRET confirmation; shares compounds with PrPC surface inh; cell surface PrPC level; inhibition, % at 13.8 µM; 1,500 tested, 65% active; AID 743200; in the data active = inhibition above about 25%
LD9 tox: LD9 cell cytotoxicity, PrPc inhibitor counter-screen; shares compounds with PrPC surface inh; LD9 cells cytotoxicity, luminescence viability; inhibition, % at 13.8 µM; 1,500 tested, 29% active; in the data active = inhibition above about 9.5%
* = called active by the depositor. Shown are actives, neighbours in structure and some others; about 2% of the full set was active somewhere.

`CCOC(=O)c1sc(NC(=O)C(C)(C)C)cc1C` gave PfHsp40 rescue -1, PrPC surface inh 14, CCHFV vOTU inh 7, PrP 5UTR inh -67, Yp Topo-I inh -2 and BJeLR viability -2.
For COC(=O)[C@]12C[C@H](CC(=O)NCCCCc3ccccc3)C(=O)N(Cc3cccc4ccccc34)C1=C[C@H](C1CCCC1)O[C@@H]2C the results were PrPC surface inh -9 and CCHFV vOTU inh 29.
For COc1ccccc1C(CCN(Cc1cccs1)C(C)=O)c1ccco1 (stereo not given) the results were PfHsp40 rescue 0, PrPC surface inh -6, CCHFV vOTU inh 11, PrP 5UTR inh -3, Yp Topo-I inh 8 and BJeLR viability 0.
For O=C(O)c1ccccc1Sc1ncnc2sc3c(c12)CCC3 the results were PfHsp40 rescue 0, PrPC surface inh 45*, CCHFV vOTU inh 8, PrP 5UTR inh -33, Yp Topo-I inh 5, BJeLR viability 6, PrPC confirm 63* and LD9 tox -9.
N#CC(C#N)=C(Nc1ccc(F)cc1)SCc1cccc(Br)c1 was read as PfHsp40 rescue 3, PrPC surface inh 32*, CCHFV vOTU inh 6, PrP 5UTR inh 8, Yp Topo-I inh 19, BJeLR viability 37, PrPC confirm 38* and LD9 tox 32*.
CC(=O)OC[C@]12CC[C@H]3[C@@](C)(CC[C@H]4C(C)(C)CCC[C@]34C)[C@@H]1CC(C1=CC(=O)OC1O)O2 (stereo not given in full) was read as PrPC surface inh 54*, CCHFV vOTU inh 26, Yp Topo-I inh 25, PrPC confirm 83* and LD9 tox 99*.
COc1ccc(C2C(C#N)=C(N)Oc3cc(N)ccc32)cc1 (stereo not given) was read as PfHsp40 rescue 0, PrPC surface inh -6, CCHFV vOTU inh -1, PrP 5UTR inh -18, Yp Topo-I inh -19 and BJeLR viability -3.
Screening Cc1cc2ccccc2n1CCNC(=O)C1CCCCC1 returned PfHsp40 rescue 0, PrPC surface inh 36*, CCHFV vOTU inh 3, PrP 5UTR inh -21, Yp Topo-I inh 5, BJeLR viability -4, PrPC confirm 11 and LD9 tox -2.
O=C(Cc1ccccc1)Nc1cccc(NC(=O)c2cccs2)c1 was read as PfHsp40 rescue 19, PrPC surface inh 32*, CCHFV vOTU inh 9, PrP 5UTR inh -11, Yp Topo-I inh -8, BJeLR viability -13, PrPC confirm 17 and LD9 tox -5.
`CC1=C(C)[N+](=O)C2(O)CCCCC2(C)N1[O-]` (stereo not given) gave PfHsp40 rescue -1, PrPC surface inh 36*, CCHFV vOTU inh 8, PrP 5UTR inh -15, Yp Topo-I inh 1, BJeLR viability 13, PrPC confirm 4 and LD9 tox -4.
O=[N+]([O-])c1ccc(OC2OCC(O)C(O)C2O)cc1 (stereo not given) was read as PrPC surface inh -11 and CCHFV vOTU inh 6.
`Cc1cc(C)c2nc(SC3CCOC3=O)cc(C)c2c1` (stereo not given) gave PfHsp40 rescue 0, PrPC surface inh 78*, CCHFV vOTU inh 20, PrP 5UTR inh -9, Yp Topo-I inh 16, BJeLR viability -6, PrPC confirm 87* and LD9 tox -7.
Cc1ccc(-c2cc(C(=O)NN=Cc3sccc3C)[nH]n2)cc1C was read as PrPC surface inh 0 and CCHFV vOTU inh 7.
`Cc1ccc2c(c1)[nH]c1c(N3CCN(Cc4ccccc4)CC3)ncnc12` gave PfHsp40 rescue 4, PrPC surface inh 30*, CCHFV vOTU inh -16, PrP 5UTR inh -10, Yp Topo-I inh -4, BJeLR viability 12, PrPC confirm 22 and LD9 tox 50*.
`NC(=O)c1ccc2c(=O)n3c(-c4cc(Cl)c(N)c(Cl)c4)csc3nc2c1` gave PfHsp40 rescue 0, PrPC surface inh 32*, CCHFV vOTU inh 2, PrP 5UTR inh -20, Yp Topo-I inh 5, BJeLR viability 2, PrPC confirm 1 and LD9 tox 3.
`COc1cc2[nH]c(=S)n(NC(=O)c3ccccc3)c(=O)c2cc1OC` gave PfHsp40 rescue 4, PrPC surface inh 36*, CCHFV vOTU inh 1, PrP 5UTR inh -9, Yp Topo-I inh 2, BJeLR viability 6, PrPC confirm 50* and LD9 tox -4.
COc1cccc(CNC(=O)CN2CCCc3ccccc32)c1 was read as PrPC surface inh -6 and CCHFV vOTU inh -1.
Screening CCCCNC(=S)Nc1ccc([N+](=O)[O-])cc1 returned PfHsp40 rescue -2, PrPC surface inh 4, CCHFV vOTU inh -4, PrP 5UTR inh -10, Yp Topo-I inh 1 and BJeLR viability 1.
O=C(O)c1cccc(NC2=C(Cl)C(=O)c3ccccc3C2=O)c1 was read as PfHsp40 rescue 1, PrPC surface inh -16, CCHFV vOTU inh 26, PrP 5UTR inh -33, Yp Topo-I inh -9 and BJeLR viability -3.
Screening CC(C)(C)c1ccc(-n2nc(C(N)=O)c(O)cc2=O)cc1 returned PfHsp40 rescue -1, PrPC surface inh -3, CCHFV vOTU inh 12, PrP 5UTR inh -12, Yp Topo-I inh 7 and BJeLR viability 1.
N/C(=N\OC(=O)c1ccccc1)c1ccccn1 was read as PfHsp40 rescue -3, PrPC surface inh 9, CCHFV vOTU inh 9, PrP 5UTR inh -17, Yp Topo-I inh 0 and BJeLR viability 1.
For O=C(N/N=C/c1ccc(OCc2ccccc2)cc1)c1ccncc1 the results were PfHsp40 rescue 0, PrPC surface inh 4, CCHFV vOTU inh 11, PrP 5UTR inh -21, Yp Topo-I inh 7 and BJeLR viability -1.
For Oc1c(Cl)cc(Cl)cc1C=Nc1ccc(N2CCOCC2)cc1 the results were PfHsp40 rescue 0, PrPC surface inh -8, CCHFV vOTU inh -9, PrP 5UTR inh -12, Yp Topo-I inh 2 and BJeLR viability -13.
`CCCC(=O)NC(c1cccc([N+](=O)[O-])c1)c1ccc2cccnc2c1O` (stereo not given) gave PrPC surface inh 13, CCHFV vOTU inh 1 and Yp Topo-I inh -3.
For C=CCN1C(=O)[C@@H](CC(=O)NCc2ccc(C)o2)[C@]2(C(=O)OCC)CCCCC/C=C/12 the results were PrPC surface inh 3 and CCHFV vOTU inh -1.
CCOC(=O)c1sc(NC(=S)NC(=O)CC(C)C)cc1C was read as PfHsp40 rescue 1, PrPC surface inh 37*, CCHFV vOTU inh 22, PrP 5UTR inh -33, Yp Topo-I inh 2, BJeLR viability -2, PrPC confirm 40* and LD9 tox 1.
Screening CCc1cccc(CC)c1NC(=O)CO/N=C(\C)c1cccs1 returned PfHsp40 rescue 2, PrPC surface inh 35*, CCHFV vOTU inh -7, PrP 5UTR inh 1, Yp Topo-I inh 10, BJeLR viability -4, PrPC confirm 30* and LD9 tox -6.
